About 2,000 (36%) of roughly 5,500 compounds were called active. Inconclusive results (about 18%) are left out. No stated cut-off is given here; in the data, active means normalized growth mostly below about 0.91 (no sharp cut-off); inconclusive means no clear call, values can overlap the other calls; inactive means mostly above about 0.92. Some of the results follow.
Assay: chemical genetic growth profiling, strain panel (AID 1159580);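 further: tested at 20 µM; growth read once vehicle control cultures reached saturation at 30 °C; 1 = growth at the plate median or of vehicle wells; lower values mean less growth of the strain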
Conditions: S. cerevisiae deletion strains, growth OD

Measured: normalized growth

Cc1ccc(NC(=S)C(C#N)C(=O)N2CCOCC2)c(C)c1 (stereo unspecified)
inactive: locus YAR019C, strain CDC15, active compounds read low 0.993 | locus YBL105C, strain PKC1, active compounds read low 0.997 | locus YBR135W, strain CKS1, active compounds read low 0.988 | locus YBR136W, strain MEC1, active compounds read low 0.972 | locus YBR160W, strain CDC28, active compounds read low 0.991 | locus YDL017W, strain CDC7, active compounds read low 0.992 | locus YDL028C, strain MPS1, active compounds read low 0.988 | locus YDL101C, strain DUN1, active compounds read low 0.995 | locus YDL108W, strain KIN28, active compounds read low 0.991 | locus YDL132W, strain cdc53, active compounds read low 0.991 | locus YDL214C, strain PRR2, active compounds read low 1.04 | locus YDR052C, strain DBF4, active compounds read low 0.998 | locus YDR054C, strain cdc34, active compounds read low 0.99 | locus YDR226W, strain ADK1, active compounds read low 0.98 | locus YDR477W, strain SNF1, active compounds read low 1.05 | locus YER123W, strain YCK3, active compounds read low 1.05 | locus YER133W, strain GLC7, active compounds read low 1.05 | locus YFL009W, strain cdc4, active compounds read low 0.985 | locus YFL029C, strain CAK1, active compounds read low 0.995 | locus YFR003C, strain YPI1, active compounds read low 0.995 | locus YFR019W, strain FAB1, active compounds read low 1.01 | locus YFR028C, strain CDC14, active compounds read low 0.993 | locus YGR040W, strain KSS1, active compounds read low 1.05 | locus YGR052W, strain FMP48, active compounds read low 1.11 | locus YGR092W, strain DBF2, active compounds read low 1.02 | locus YHR030C, strain SLT2, active compounds read low 1.03 | locus YHR079C, strain IRE1, active compounds read low 1.04 | locus YHR082C, strain KSP1, active compounds read low 1.21 | locus YHR205W, strain SCH9, active compounds read low 0.908 | locus YIL147C, strain SLN1, active compounds read low 0.983 | locus YJL095W, strain BCK1, active compounds read low 1.02 | locus YJL128C, strain PBS2, active compounds read low 0.937 | locus YJL157C, strain FAR1, active compounds read low 1.02 | locus YJR016C, strain ILV3, active compounds read low 0.991 | locus YJR066W, strain TOR1 (second series), active compounds read low 1.05 | locus YJR066W, strain TOR1, active compounds read low 1.19 | locus YKL048C, strain ELM1, active compounds read low 1.01 | locus YKL067W, strain YNK1, active compounds read low 1.02 | locus YKL101W, strain HSL1, active compounds read low 1.01 | locus YKL193C, strain SDS22, active compounds read low 0.983 | locus YKL203C, strain TOR2, active compounds read low 1.09 | locus YLR113W, strain HOG1, active compounds read low 1.07 | locus YLR133W, strain CKI1, active compounds read low 1.03 | locus YLR403W, strain SFP1, active compounds read low 0.957 | locus YML070W, strain DAK1, active compounds read low 1.05 | locus YMR001C, strain CDC5, active compounds read low 0.994 | locus YMR205C, strain PFK2 (second series), active compounds read low 1.03 | locus YMR277W, strain FCP1, active compounds read low 0.989 | locus YNL006W, strain LST8, active compounds read low 0.991 | locus YNL020C, strain ARK1, active compounds read low 1.04 | locus YNL161W, strain CBK1, active compounds read low 0.991 | locus YNL183C, strain NPR1, active compounds read low 1.18 | locus YNL207W, strain RIO2, active compounds read low 0.985 | locus YNL222W, strain SSU72, active compounds read low 0.991 | locus YNL307C, strain MCK1 (second series), active compounds read low 1.02 | locus YOL078W, strain AVO1, active compounds read low 0.985 | locus YOL136C, strain PFK27, active compounds read low 1.05 | locus YOR061W, strain CKA2, active compounds read low 1.01 | locus YOR119C, strain RIO1, active compounds read low 1.11 | locus YOR231W, strain MKK1, active compounds read low 1.11 | locus YOR329C, strain SCD5, active compounds read low 0.993 | locus YPL031C, strain PHO85, active compounds read low 1.04 | locus YPL153C, strain RAD53, active compounds read low 1.03 | locus YPL204W, strain HRR25, active compounds read low 1.06 | locus YPL209C, strain IPL1, active compounds read low 0.99 | locus YPL256C, strain CLN2, active compounds read low 1.06 | locus YPR025C, strain CCL1, active compounds read low 0.997 | locus YPR106W, strain ISR1, active compounds read low 1.01 | locus YPR111W, strain DBF20, active compounds read low 1 | strain NNK1, active compounds read low 0.999 | strain TSCII, active compounds read low 0.994

Reference: PubChem BioAssay AID1159580 (chemical genetic matrix, 2015)
